Assay [1] is described as follows: qHTS assay for small molecule agonists of the p53 signaling pathway (AID 651631; calls by dose curve; also: nearly all actives have a fitted effect of over 15% in size; also: potency is read from the fitted curve at half-maximal effect). The method, boiled down: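 HCT-116 cells carrying a stable p53 response element–beta-lactamase reporter were plated, rested 5 h at 37 °C, then exposed to compound in DMSO for 16 h at 37 °C; reporter activity was read as FRET substrate fluorescence after 2 h at room temperature.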
Assay [2] is described as follows: qHTS assay for small molecules that induce genotoxicity in human embryonic kidney cells expressing luciferase-tagged ATAD5 (AID 651632). Also: nearly all actives have a fitted effect of over 15% in size. In a few lines: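 HEK293T cells carrying a luciferase reporter tagged to ATAD5 were exposed to compound or DMSO vehicle for 16 hr at 37C, 5% CO2. Amplite was added, and after 30 min at room temperature luciferase activity was read as a marker of ATAD5 induction.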

Assay [3] in a line: qHTS assay for small molecule agonists of the p53 signaling pathway - cell viability (AID 651633; calls by dose curve; also: nearly all actives have a fitted effect of over 30% in size; also: potency is read from the fitted curve at half-maximal effect). In a few lines: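 Viability counter-read: CellTiter-Glo luminescence (30 min, room temperature) in the same p53RE-bla plates. These plates had been exposed to compounds for 16 h at 37 C.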
A short description of assay [4]: qHTS assay for small molecules that induce genotoxicity in human embryonic kidney cells expressing luciferase-tagged ATAD5 - cell viability (AID 651634; calls by dose curve; also: nearly all actives have a fitted effect of over 25% in size). In a few lines: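 HEK293T cells expressing luciferase-tagged ATAD5 were exposed to compound or DMSO for 15.5 hr at 37C, 5% CO2. Viability was then read as live-cell protease activity by CellTiter-Fluor fluorescence after 30 min at 37C.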

A short description of assay [5]: qHTS assay for small molecule disruptors of the mitochondrial membrane potential (AID 720635). Also: potency is read from the fitted curve at half-maximal effect. The method, boiled down: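 Mitochondrial membrane potential tracked with Mito-MPS dye, red aggregates (ex 540/em 590 nm) against green monomers (ex 490/em 535 nm). Compound treatment 1 hr at 37C, dye 30 min in HepG2.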
The nature of assay [6]: qHTS assay to test for compound auto fluorescence at 535 nm (green) in HepG2 cells (AID 720675). Also: potency is read from the fitted curve at half-maximal effect.
The nature of assay [7]: qHTS assay to test for compound auto fluorescence at 460 nm (blue) in HEK293 cells (AID 720678). In a few lines:
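Intrinsic compound fluorescence is recorded in live HEK293 cultures after overnight incubation at 37C, 5% CO2, using excitation 405 nm and emission 460 nm. Values are referenced to triamterene.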

Assay [8] can be described thus: qHTS assay to test for compound auto fluorescence at 535 nm (green) in HEK293 cells (AID 720680).
Assay [9] is described as follows: qHTS assay to test for compound auto fluorescence at 460 nm (blue) in HEK293 cell free culture (AID 720681). The method, boiled down: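 Blue fluorescence (Ex 405/Em 460 nm, triamterene-equivalent) was read immediately after pin transfer of compound or DMSO into medium (DMEM, 10% FBS) without cells.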
The nature of assay [10]: qHTS assay to test for compound auto fluorescence at 535 nm (green) in HEK293 cell free culture (AID 720682). In a few lines:
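Read-out: 485/535 nm fluorescence intensity, calibrated against fluorescein. Medium only (DMEM + 10% FBS, no cells); test compound or DMSO vehicle added by pintool before plate reading.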

Assay [11] can be described thus: qHTS assay to test for compound auto fluorescence at 590 nm (red) in HEK293 cell free culture (AID 720683). In a few lines:
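Red-channel autofluorescence of compounds in culture medium (DMEM, 10% FBS), no cells, measured at 540/590 nm. Rose Bengal sodium is the reference fluorophore for equivalence.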

A short description of assay [12]: qHTS assay to test for compound auto fluorescence at 460 nm (blue) in HepG2 cell free culture (AID 720685). The method, boiled down: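 Compound (23 nL) or DMSO pinned into cell-free MEM with 10% FBS; blue fluorescence read at 405/460 nm excitation/emission, expressed as auto-fluorescence equivalency to triamterene.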
The nature of assay [13]: qHTS assay to test for compound auto fluorescence at 535 nm (green) in HepG2 cell free culture (AID 720686). Also: potency is read from the fitted curve at half-maximal effect.
The nature of assay [14]: qHTS assay to test for compound auto fluorescence at 460 nm (blue) in HepG2 cells (AID 720687). The method, boiled down:
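Blue-channel autofluorescence (Ex/Em 405/460 nm, triamterene-equivalent) was measured after 1 hr compound exposure at 37 C, 5% CO2. Cells were HepG2, plated overnight at 37 C in MEM plus 10% FBS.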

For assay [15], the target named is Glucocorticoid receptor (Homo sapiens) (UniProt P04150). Nature of the assay: qHTS assay to identify small molecule antagonists of the glucocorticoid receptor (GR) signaling pathway (AID 720692; active = well fitted inhibition curve with a large enough effect in the signal ratio in the repeat runs, not every such curve was filed as active; the % refers to the signal ratio). In a few lines: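 GR-bla HeLa cells (beta-lactamase reporter under glucocorticoid response element) were pre-plated 4 h at 37 C, treated with compounds plus 5 nM dexamethasone (final) for 18 h, then read by LiveBLAzer B/G FRET fluorescence after 2 h.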
Chain of Glucocorticoid receptor (Homo sapiens) (P04150 whole entry, looked up): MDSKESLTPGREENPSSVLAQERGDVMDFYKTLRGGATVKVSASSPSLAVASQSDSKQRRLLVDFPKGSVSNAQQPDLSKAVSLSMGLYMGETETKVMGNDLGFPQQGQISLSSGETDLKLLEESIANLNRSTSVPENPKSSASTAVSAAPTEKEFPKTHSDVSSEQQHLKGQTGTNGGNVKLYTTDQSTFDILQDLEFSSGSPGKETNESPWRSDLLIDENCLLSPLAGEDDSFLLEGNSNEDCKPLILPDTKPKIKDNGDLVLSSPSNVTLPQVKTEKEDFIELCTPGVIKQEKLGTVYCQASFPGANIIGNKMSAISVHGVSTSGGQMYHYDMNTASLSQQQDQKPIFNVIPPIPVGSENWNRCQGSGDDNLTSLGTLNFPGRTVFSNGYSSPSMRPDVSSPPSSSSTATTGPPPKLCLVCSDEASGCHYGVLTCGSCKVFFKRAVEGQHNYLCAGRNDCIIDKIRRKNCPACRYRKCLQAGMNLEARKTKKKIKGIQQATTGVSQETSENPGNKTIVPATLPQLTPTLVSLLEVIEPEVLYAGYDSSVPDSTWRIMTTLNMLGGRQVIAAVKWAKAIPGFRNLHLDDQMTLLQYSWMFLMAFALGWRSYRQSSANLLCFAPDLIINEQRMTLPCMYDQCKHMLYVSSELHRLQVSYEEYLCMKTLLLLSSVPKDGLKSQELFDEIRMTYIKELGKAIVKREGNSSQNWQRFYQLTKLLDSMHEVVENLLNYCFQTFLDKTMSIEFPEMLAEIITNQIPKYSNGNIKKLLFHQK

Assay [16] is described as follows: qHTS assay for small molecule disruptors of the mitochondrial membrane potential - cell viability (AID 720634; calls by dose curve;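 also: human HepG2 liver cancer cells; nearly all actives have a fitted effect of over 20% in size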). The method, boiled down: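 HepG2 cells seeded overnight at 37 C, then exposed to compound or DMSO for 1 hr at 37 C, 5% CO2. m-MPI dye added, then CellTiter-Glo for 30 min at room temperature; viability read as ATP luminescence.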
Assay [17] can be described thus: qHTS assay to test for compound auto fluorescence at 590 nm (red) in HepG2 cells (AID 720674). The method, boiled down:
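Red autofluorescence (Ex/Em 540/590 nm, Rose Bengal sodium equivalents) was measured in HepG2 cells, 2,000 per well in MEM plus 10% FBS, plated overnight at 37 C. Readings were taken 1 hr after adding 23 nL compound or DMSO, at 37 C and 5% CO2.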

Assay [18] can be described thus: qHTS assay to test for compound auto fluorescence at 590 nm (red) in HepG2 cell free culture (AID 720684). In a few lines: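 Plate contents were MEM with 10% FBS plus test compound or DMSO, no cells. Fluorescence was recorded with 540 nm excitation and 590 nm emission.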
Assay [19] deals with Glucocorticoid receptor (Homo sapiens) (UniProt P04150). Kind of assay: qHTS assay to identify small molecule agonists of the glucocorticoid receptor (GR) signaling pathway (AID 720691; active = well fitted activation curve with a large enough effect in the signal ratio in the repeat runs, not every such curve was filed as active; the % refers to the signal ratio). Particulars: GR-bla HeLa, beta-lactamase reporter ratio, 18 h; activation: at 62.4 µM (top of the series). In a few lines: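 GR-bla HeLa cells (beta-lactamase reporter under glucocorticoid response element) were plated 4 h at 37 C/5% CO2, given compounds in DMSO, and incubated 18 h at 37 C. LiveBLAzer B/G FRET substrate was added for 2 h at room temperature, then fluorescence intensity read.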

Assay [20] can be described thus: qHTS assay to test for compound auto fluorescence at 590 nm (red) in HEK293 cells (AID 720679). In a few lines:
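Red autofluorescence, HEK293 cells: 2,000 cells/well; attach 4-5 hr 37C; add 23 nL cpd or DMSO; incubate o/n 37C 5% CO2; read Ex540/Em590; Rose Bengal sodium reference.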

From PubChem BioAssay (Tox21) come the findings set out here.

Results filed as inconclusive are left out. Calls of active or inactive are those of the source. Unless noted, calls follow the shape of the dose curve; as a rule, active = well fitted curve in the direction sought with a large enough effect in the repeat runs; inconclusive = weak or mixed curves; inactive = no such curve, though single readings can be large; an effect the other way counts as inactive or inconclusive.
Tags tell the direction and shape of the fitted curve or compound fluorescence and quenching.

As to `COCCC#N`, the Potency entry in [1], in assay [2], in assay [3], in assay [4], in [5] and in [6] was “inactive” in each case. Besides, the Potency entry in assay [7], in [9], in assay [12], in assay [13], in [14] and in [15] was “inactive” each time. In addition, the call in [8], in assay [10] and in assay [11] was inactive.
For `CC(C)Br`, the Potency entry in assay [1], in assay [2], in assay [3], in assay [16], in [6] and in assay [7] was “inactive” in each case. Also, the Potency result in assay [9], in [12], in assay [13], in assay [14], in assay [19] and in assay [15] was “inactive” throughout. The molecule was classed as inactive in assay [17], in [8], in assay [10], in assay [11] and in [18].
Take `CN1[C@@H]2CC[C@H]1CC(O)C2` (stereo partly specified): the Potency entry in assay [1], in assay [2], in assay [3], in [5], in assay [6] and in assay [7] was “inactive” in each case. The Potency entry in assay [9], in assay [12], in assay [13] and in [14] was “inactive” in each case. Besides, the outcome in assay [20], in [8], in [10], in assay [11] and in assay [18] was inactive.
For the molecule `c1ccc2c(c1)cc1ccc3cccc4ccc2c1c34`, the values for the Potency in [1] and in assay [5] were 3.5 µM (active) and 14 µM (active), respectively. Also, the Potency result in assay [2], in assay [3], in assay [4], in assay [6], in assay [9] and in [13] was “inactive” in each case. The outcome in [20], in [8], in assay [11] and in assay [18] was inactive.
Regarding `CCCCCCC[CH2][Sn]([Cl])([Cl])[CH2]CCCCCCC`, the Potency entry in assay [2], in [4], in [16], in assay [6], in assay [7] and in [9] was “inactive” each time. Moreover, the Potency result in assay [12], in assay [13] and in assay [14] was “inactive” throughout. In addition, the Potency in assay [3] was 15.3 µM (active); in assay [5], 48.5 µM (active). In addition, the molecule was classed as inactive in assay [17], in [8], in [10] and in assay [18].
As to `Nc1nc(N)c(N)c(N)n1`, the Potency entry in [2], in assay [3], in [4] and in assay [16] was “inactive” in each case. Besides, the results for the Potency in [5], in assay [6] and in assay [13] were 8.68 µM (active), 31.6 µM (active) and 28.2 µM [fluorescent] (active), respectively. The outcome in [17], in assay [11] and in assay [18] was inactive.
Take `O=C(O)CCCCCCNC1c2ccccc2CCc2ccccc21`: the Potency entry in [2], in [3], in [4], in [16], in [5] and in assay [6] was “inactive” in each case. Also, the Potency entry in assay [7], in assay [9], in [12], in [13], in assay [14] and in [15] was “inactive” each time. Besides, the molecule was classed as inactive in assay [17], in assay [20], in [8], in assay [10] and in [11].
`Cc1ccc(C)c2ccccc12`: the Potency result in assay [2], in assay [3], in assay [4], in assay [16], in assay [5] and in [6] was “inactive” throughout. In addition, the Potency entry in assay [7], in assay [9], in assay [12], in assay [13] and in assay [14] was “inactive” each time. The result in assay [8], in assay [10], in assay [11] and in [18] was inactive.
